Here are results for 51 compounds from PubChem BioAssay AID2551 (National Center for Advancing Translational Sciences (NCATS), 2010).

About 17,000 (5.5%) of roughly 310,000 compounds were called active. Roughly 11% stayed inconclusive and do not appear here. What follows is part of a selection rich in actives, with near analogues and random picks from the rest. Values without a mark were called inactive. Calls come from the whole dose curve; as a rule, active = well fitted inhibition curve with a large enough effect; inconclusive = small, poorly fitted or top-dose-only effect, or effect the other way; inactive = no such curve, though single readings can be large or run the other way.
% is set by controls: 0 for no effect and ±100 for the full control effect; potency is the fitted concentration of half-maximal effect.

For the assay, the target named is Nuclear receptor ROR-gamma (Mus musculus) (UniProt P51450). Description: qHTS for inhibitors of ROR gamma transcriptional activity. Note: nearly all actives have a fitted effect of over 60% in size. The conditions noted are these: Drosophila S2 Gal4-RORgamma UAS-luciferase reporter, 20 h; series mostly up to 53.6 µM; activity change, negative = inhibition: at the top concentration. An excerpt: NIH Molecular Libraries Probe Production Network [MLPCN] NIH Chemical Genomics Center [NCGC] MLPCN Grant: R03 DA026211-01 Assay Provider: Dan Littman, New York University Assay Overview: The retinoic acid-related orphan receptor (ROR) gamma is a transcription factor that has a central role in the differentiation of Th17 cells, a subset of T helper cells that secrete the inflammatory cytokines IL-17, IL-17F, and IL-22. Th17 cells have been implicated in graft versus host disease, autoimmune disease and asthma. ROR gamma is induced in naive T helper cells in the presence of TGF-beta combined with IL-6, IL-21, or IL-23, and thereafter directs the expression of the Th17 lineage cytokines. To study the mechanism of action of ROR gamma, an insect cell-based assay was screened. This Drosophila Schneider cell line was stably transfected with two vectors: a gene expressing a fusion of the Gal4 DNA binding domain and ROR gamma transactivation domain under the control of the metallothionine promoter and a Photinus luciferase reporter regulated by the Gal4 binding site enhancer, UAS. […] Small molecule inhibitors of ROR gamma activity are detected by a decrease in luciferase reporter activity.
Sequence of Nuclear receptor ROR-gamma (Mus musculus) (P51450 whole entry, looked up, the tested form may be a part): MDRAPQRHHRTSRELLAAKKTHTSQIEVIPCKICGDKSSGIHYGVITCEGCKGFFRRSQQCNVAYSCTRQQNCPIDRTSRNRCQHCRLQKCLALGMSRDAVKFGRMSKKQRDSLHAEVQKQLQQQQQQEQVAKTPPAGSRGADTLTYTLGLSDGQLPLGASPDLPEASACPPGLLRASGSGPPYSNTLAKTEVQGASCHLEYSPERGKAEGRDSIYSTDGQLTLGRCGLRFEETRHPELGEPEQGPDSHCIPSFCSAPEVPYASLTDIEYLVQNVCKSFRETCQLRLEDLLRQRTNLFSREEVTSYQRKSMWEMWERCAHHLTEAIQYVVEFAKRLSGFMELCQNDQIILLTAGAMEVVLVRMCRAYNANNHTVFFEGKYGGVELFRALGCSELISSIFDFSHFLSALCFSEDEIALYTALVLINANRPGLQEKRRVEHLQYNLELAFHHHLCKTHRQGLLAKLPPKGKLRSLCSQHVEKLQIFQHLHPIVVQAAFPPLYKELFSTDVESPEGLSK
Assay Protocol Summary: For screening, 600 cells in 4 uL/well were dispensed into white solid 1536-well plates (Grenier) using a solenoid-based dispenser. Following transfer of 23 nL compound or DMSO vehicle by a pin tool, the plates were incubated 1 hr at ambient temperature, and 1 uL/well copper sulfate (700 uM final concentration) was added. The plates were centrifuged 15 s at 1000 RPM and incubated 20 hr at ambient temperature. After addition of 1.5 uL Photinus luciferase detection reagent, the plates were incubated 10 min at ambient temperature and then read by an ViewLux (Perkin Elmer) to detect luminescence. Keywords: NIH Roadmap, MLPCN, MLI, MLSMR, qHTS, NCGC, qHTS, nuclear hormone receptor, retinoic acid-related orphan receptor, ROR gamma
For `CCCCc1nc2cc(C(=O)N3CCCCC3CCO)ccc2o1` (stereo unspecified), the “activity change, negative = inhibition” value is -7.2%.

For `CCOCC(=O)Nc1cc(OC)c(Cl)cc1OC`, the “activity change, negative = inhibition” value is -14.6%.

For `Cc1ccccc1C(CC(=O)c1cccs1)C(C#N)C#N` (stereo unspecified), the Potency was 1.58 µM (active).

As to `N#CC(C(=O)c1ccc(S(=O)(=O)N2CCCCCC2)cc1)c1nc2ccccc2[nH]1` (stereo unspecified), the Potency is 12.6 µM (active).

In the case of `CSc1nc(-c2ccccc2)nc(C(Cl)Cl)n1`, the Potency was 7.08 µM (active).

As for `Cc1ccc(N2C(=O)C3C4C=CC(CC4)C3C2=O)cc1Br` (stereo unspecified), the “activity change, negative = inhibition” value is -11.5%.

Consider `Nc1c(Cl)cc(-c2csc(N3CCCC3c3nc4cc(Cl)c(Cl)cc4n3CCOCCO)n2)cc1Cl` (stereo unspecified), for which the Potency was 14.1 µM (active).

Regarding `Cc1ccc(C)c(C(C)NC(=O)C2CCCO2)c1` (stereo unspecified), the “activity change, negative = inhibition” value is -25%.

Regarding `CCn1c(C)c(C)c2cc(C(=O)N3CCN(c4cccc(C)c4C)CC3)ccc21`, the “activity change, negative = inhibition” value was 2.35%.

For `O=C(NCCNc1ccc([N+](=O)[O-])cc1Cl)c1ccccc1F`, the activity change, negative = inhibition was -13.1% [at 1.91 µM].

With `CC(C(=O)NCCc1ccc(S(N)(=O)=O)cc1)N1C(=O)CC(C)(C)Sc2ccccc21` (stereo unspecified), the “activity change, negative = inhibition” value is -2.79%.

In the case of `CC(=O)N(C)c1ccc(NC(=O)Nc2cccc3ccccc23)cc1`, the “activity change, negative = inhibition” value is -22.6%.

On to `COc1ccc2c(Cl)c(C(=O)NCc3ccco3)sc2c1`, for which the “activity change, negative = inhibition” value was 3.73%.

As to `O=C(NCc1ccc2c(c1)OCO2)c1ccc2c(c1)C(=O)N(CC1CCCO1)C2=O` (stereo unspecified), the “activity change, negative = inhibition” value was 7.17%.

For `Cn1c2c(c(=O)n(C)c1=O)CN(Cc1ccco1)CN2`, the “activity change, negative = inhibition” value was 0%.

With `O=C(Nc1ccncc1)c1ccc([N+](=O)[O-])cc1Cl`, the “activity change, negative = inhibition” value is -3.39%.

With `CCOc1cc(NC(=S)NCCCN(C)C)c(OCC)cc1NC(=O)C1CC1`, the “activity change, negative = inhibition” value was -16.6%.

With `COc1ccc(N2CCN(C3CCCCC3NS(=O)(=O)c3ccccc3)CC2)cc1` (stereo unspecified), the “activity change, negative = inhibition” value was -0.458%.

For the compound `COc1ccc(NC(=O)CCC(=O)Nc2cc(OC)c(NC(=O)c3ccco3)cc2OC)c(OC)c1`, the “activity change, negative = inhibition” value was 7.54%.

Take `COc1ccc(CC(=O)Nc2ccccc2NC(=O)c2ccco2)cc1OC`: the “activity change, negative = inhibition” value is -0.827%.

`CCc1nn(CCCC(=O)Nc2ccc(C)c(C)c2)c(=O)c2cc3occc3n12`: the “activity change, negative = inhibition” value was 20.9%.

As for `CCOc1cc(NC(=O)c2ccco2)c(OCC)cc1NC(=O)COc1ccccc1`, the “activity change, negative = inhibition” value is -43.1%.

Consider `O=S(=O)(c1ccc(Cl)cc1)c1nc(-c2ccccc2F)oc1NCCN1CCOCC1`, for which the “activity change, negative = inhibition” value was 38.8%.

Consider `Cc1c(C(=O)N/N=C/c2ccccc2)[nH]c2c([N+](=O)[O-])cccc12`, for which the “activity change, negative = inhibition” value is -16.9%.

As to `CCC1=C/C(=C\c2ccc3c(c2)OCO3)C(=O)S1`, the “activity change, negative = inhibition” value is 24.2%.

Turning to `CN(C)c1ccc(CNC(=O)CN2C(=O)COc3ccc(S(=O)(=O)N4CCCC4)cc32)cc1`, the “activity change, negative = inhibition” value is -0.822%.

Take `COC(=O)c1ccc(CSc2ccc3nnc(-c4ccccc4)n3n2)o1`: the Potency was 10 µM (active).

For `CC(=O)c1ccc(N2CCN(C(=O)C3CCN(S(=O)(=O)c4ccc5c(c4)CC(C)N5C(=O)C4CC4)CC3)CC2)cc1` (stereo unspecified), the “activity change, negative = inhibition” value is 42.1%.

For the compound `CCC(C)NC(=O)c1c(N)n(/N=C/c2cccs2)c2nc3ccccc3nc12` (stereo unspecified), the Potency is 10 µM (active).

With `O=C(COc1ccc(S(=O)(=O)Nc2cccc(C(F)(F)F)c2)cc1)N1CCOCC1`, the “activity change, negative = inhibition” value was 39.9%.

`COc1cccc(C(=O)Nc2ccc(NC(=O)c3ccco3)cn2)c1`: the “activity change, negative = inhibition” value was 25.9%.

Consider `Clc1nc(NC2CCCC2)nc(N2CCOCC2)n1`, for which the “activity change, negative = inhibition” value is 39.7%.

For `Cc1cn([C@H]2CC(F)[C@@H](CO)O2)c(=O)[nH]c1=O` (stereo partly specified), the “activity change, negative = inhibition” value was -17.9%.

Consider `Cc1cc(-c2ccc(C)c(S(=O)(=O)NCCCN(Cc3ccccc3)C(C)C)c2)on1`, for which the “activity change, negative = inhibition” value was -8.59%.

Take `O=C(c1c(F)cccc1F)N1CCN(c2ncc(Br)cn2)CC1`: the “activity change, negative = inhibition” value is 11.8%.

As to `COCCN1CCN(C(=O)c2cc(COc3ccc(F)cc3Cl)on2)CC1`, the “activity change, negative = inhibition” value was 4.15%.

As for `C=C(C)COc1ccc(-c2n[nH]c(C)c2-c2ccccc2)c(O)c1`, the Potency was 7.08 µM (active).

As for `CNC(=O)N1c2ccccc2C=Cc2ccccc21`, the “activity change, negative = inhibition” value is -3.21%.

Regarding `O=C(O)c1cc(S(=O)(=O)NC2CCCc3ccccc32)ccc1O` (stereo unspecified), the “activity change, negative = inhibition” value is 7.08%.

In the case of `COc1cccc(OC)c1C(=O)NC(=S)NCc1ccco1`, the Potency is 3.55 µM (active).

Take `O=C(Nc1ccc(NC(=O)c2ccco2)c(Cl)c1)c1cccc([N+](=O)[O-])c1`: the “activity change, negative = inhibition” value was -37.6%.

Turning to `COc1ccc(C(=O)NC(C)c2nccs2)cc1OC1CCN(C(C)C)CC1` (stereo unspecified), the “activity change, negative = inhibition” value was 3.59%.

For the compound `COC(=O)c1cc(Cl)c(NC(=O)c2ccco2)cc1OC`, the “activity change, negative = inhibition” value is 37.3%.

Consider `CC(CC(=O)Nc1ccc(F)cc1F)S(=O)(=O)c1ccc2c(c1)NC(=O)CO2` (stereo unspecified), for which the “activity change, negative = inhibition” value was 18.2%.

On to `CCC(=O)NC(=S)Nc1ccc(NC(=O)c2ccco2)c(Cl)c1`, for which the Potency was 2.51 µM (active).

Regarding `Cc1ccc(C(=O)Nc2nnc(C3=COCCO3)o2)cc1C`, the Potency was 0.282 µM (active).

On to `Cc1cccc(NC(=O)C2CCCN(C(=O)NCc3ccccc3)C2)c1C` (stereo unspecified), for which the “activity change, negative = inhibition” value is -0.477%.

Turning to `O=C(Cc1ccccc1)Nc1cccc(NC(=O)c2ccccc2)c1`, the “activity change, negative = inhibition” value was 28.4%.

Take `C=CCC1(C#N)C(=S)NC(C)=C(C(=O)OCC)C1c1ccccc1` (stereo unspecified): the Potency is 10 µM (active).

In the case of `O=C1NC(c2ccccc2)Oc2ccccc21` (stereo unspecified), the “activity change, negative = inhibition” value is 4.56%.

`COc1cccc(N(CC(=O)NC2CCCC2)C(=O)Cn2nnc(-c3ccc(C)o3)n2)c1`: the “activity change, negative = inhibition” value was 3.81%.
